Laboratory results published in PubChem BioAssay (NCI).
The panel holds about 83,000 compounds, 20% with a hit somewhere; the sample as a whole holds those more often.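 Cell lines were cultured in 96-well plates, exposed to a single compound concentration, and assessed for percent growth 48 hours later.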 Active and inactive are the calls of the source. The calls were made as follows: active = growth percent below 10; inactive = the rest.

Columns and labels:
Assay in all cases: NCI-60 one-dose screen, 48 h (100 = growth as untreated, 0 = no growth, -100 = all killed)
Conditions in all cases: 10 µM unless noted
NCI-H23 lung = tested on: NCI-H23 lung
NCI-H322M lung = tested on: NCI-H322M lung
HOP-62 NSCLC = tested on: HOP-62 NSCLC
NCI-H460 lung = tested on: NCI-H460 lung
HOP-92 NSCLC = tested on: HOP-92 NSCLC
NCI-H522 lung = tested on: NCI-H522 lung
A549/ATCC NSCLC = tested on: A549/ATCC NSCLC
786-0 renal = tested on: 786-0 renal
COLO 205 colon = tested on: COLO 205 colon
DU-145 prostate = tested on: DU-145 prostate
K-562 leukemia = tested on: K-562 leukemia
MALME-3M melanoma = tested on: MALME-3M melanoma
MDA-MB-231 breast = tested on: MDA-MB-231 breast
RXF 393 renal = tested on: RXF 393 renal
SF-268 CNS = tested on: SF-268 CNS
SF-295 CNS = tested on: SF-295 CNS
SF-539 CNS = tested on: SF-539 CNS
UACC-257 melanoma = tested on: UACC-257 melanoma
M14 melanoma = tested on: M14 melanoma
HCT-15 colon = tested on: HCT-15 colon

Measured: growth

FC(F)(F)c1cccc(CNC2CCN(CCc3ccccc3)CC2)c1
inactive: NCI-H23 lung 71.6% | NCI-H322M lung 84% | HOP-62 NSCLC 91.1% | NCI-H460 lung 59.8% | HOP-92 NSCLC 15.7% | NCI-H522 lung 86.7% | A549/ATCC NSCLC 77.5% | 786-0 renal 78.6% | COLO 205 colon 76.2% | DU-145 prostate 59.1% | K-562 leukemia 30.1% | MALME-3M melanoma 74.8% | MDA-MB-231 breast 66.5% | RXF 393 renal 84.1% | SF-268 CNS 74.7% | SF-295 CNS 81.7% | SF-539 CNS 93.5% | UACC-257 melanoma 87% | M14 melanoma 49.2% | HCT-15 colon 86.8%

O=[N+]([O-])c1cc2c(ccc3occc32)o1
inactive: NCI-H23 lung 39.5% | NCI-H322M lung 61% | HOP-62 NSCLC 63.5% | HOP-92 NSCLC 26.6% | NCI-H522 lung 25.7% | A549/ATCC NSCLC 26.1% | 786-0 renal 71.3% | K-562 leukemia 11.9% | MDA-MB-231 breast 17.3% | SF-268 CNS 18.5% | SF-539 CNS 33.5% | HCT-15 colon 12.1%
active: NCI-H460 lung -28.2% | COLO 205 colon -24.1% | DU-145 prostate -7.23% | MALME-3M melanoma -33.1% | RXF 393 renal -2.62% | SF-295 CNS -34.9% | UACC-257 melanoma -20.1% | M14 melanoma -8.26%

O=S1(=O)CCN(Cc2ccccc2)CC1
inactive: NCI-H23 lung 98.4% | NCI-H322M lung 110% | HOP-62 NSCLC 96.7% | NCI-H460 lung 103% | HOP-92 NSCLC 79.5% | NCI-H522 lung 104% | A549/ATCC NSCLC 104% | 786-0 renal 95.3% | COLO 205 colon 107% | DU-145 prostate 103% | K-562 leukemia 101% | MALME-3M melanoma 112% | MDA-MB-231 breast 105% | RXF 393 renal 121% | SF-268 CNS 92.2% | SF-295 CNS 97% | SF-539 CNS 95.6% | UACC-257 melanoma 105% | M14 melanoma 90.3% | HCT-15 colon 92.8%

CCOc1cccc(/C=N\Nc2nc(=O)cc(C(=O)OC)s2)c1O
inactive: NCI-H23 lung 85.7% | NCI-H322M lung 54.2% | HOP-62 NSCLC 85.6% | NCI-H460 lung 44% | HOP-92 NSCLC 60.1% | NCI-H522 lung 79.3% | A549/ATCC NSCLC 63.1% | 786-0 renal 83.9% | COLO 205 colon 91.6% | DU-145 prostate 103% | K-562 leukemia 50.8% | MALME-3M melanoma 66.8% | MDA-MB-231 breast 78.7% | RXF 393 renal 97% | SF-268 CNS 76% | SF-295 CNS 57.5% | SF-539 CNS 82.6% | UACC-257 melanoma 78.2% | M14 melanoma 63.7% | HCT-15 colon 45.6%

O=C(Nc1ccccc1O)c1ccc(-c2ccc(Cl)cc2Cl)o1
inactive: NCI-H23 lung 85% | NCI-H322M lung 101% | HOP-62 NSCLC 93.7% | NCI-H460 lung 98.2% | HOP-92 NSCLC 80.4% | NCI-H522 lung 91.4% | A549/ATCC NSCLC 102% | 786-0 renal 88.2% | COLO 205 colon 90.7% | DU-145 prostate 91% | K-562 leukemia 47.1% | MALME-3M melanoma 71.4% | MDA-MB-231 breast 80.4% | RXF 393 renal 79.7% | SF-268 CNS 77.1% | SF-295 CNS 68.4% | SF-539 CNS 115% | UACC-257 melanoma 106% | M14 melanoma 90% | HCT-15 colon 95.9%

O=C1OC(c2ccccc2)(c2ccccc2)c2ccsc21
inactive: NCI-H23 lung 113% | NCI-H322M lung 90.7% | HOP-62 NSCLC 117% | NCI-H460 lung 98.8% | HOP-92 NSCLC 87.1% | NCI-H522 lung 92.6% | A549/ATCC NSCLC 101% | 786-0 renal 103% | COLO 205 colon 121% | DU-145 prostate 104% | K-562 leukemia 87% | MALME-3M melanoma 87.2% | MDA-MB-231 breast 100% | RXF 393 renal 114% | SF-268 CNS 97.3% | SF-295 CNS 97.2% | SF-539 CNS 98.9% | UACC-257 melanoma 103% | M14 melanoma 106% | HCT-15 colon 95.2%

CC(C)[C@H](NC(=O)Cn1cc(C(=O)O)nn1)C(=O)O
inactive: NCI-H23 lung 97.3% | NCI-H322M lung 99.9% | HOP-62 NSCLC 108% | NCI-H460 lung 106% | HOP-92 NSCLC 99.2% | NCI-H522 lung 104% | A549/ATCC NSCLC 97% | 786-0 renal 104% | COLO 205 colon 119% | DU-145 prostate 114% | K-562 leukemia 118% | MALME-3M melanoma 101% | MDA-MB-231 breast 97.6% | RXF 393 renal 112% | SF-268 CNS 115% | SF-295 CNS 93% | SF-539 CNS 105% | UACC-257 melanoma 99.6% | M14 melanoma 108% | HCT-15 colon 100%

O=C(COc1cc(O)c2c(=O)cc(-c3ccccc3)oc2c1)Nc1ccccc1C(F)(F)F
active: NCI-H460 lung -42.5% | A549/ATCC NSCLC 0.206% | 786-0 renal 7.11% | MDA-MB-231 breast 9.62%
inactive: NCI-H23 lung 46.1% | NCI-H322M lung 62.2% | HOP-62 NSCLC 16.2% | HOP-92 NSCLC 51.6% | NCI-H522 lung 46.6% | COLO 205 colon 60.1% | DU-145 prostate 52.7% | K-562 leukemia 49.2% | MALME-3M melanoma 54.3% | RXF 393 renal 63.4% | SF-268 CNS 63.5% | SF-295 CNS 34.6% | SF-539 CNS 35.2% | UACC-257 melanoma 73.4% | M14 melanoma 70.6% | HCT-15 colon 53.4%
